Results reported in the supplement of paper PMC11006884.
About 6,500 targets were measured; listed, in parts, are those with a hit and a random draw of the rest. About 2% of all pairs of compound and target were hits.

compound: COC(=O)C#Cc1ccccc1 [methyl 3-phenylpropiolate]; assay: log2 ratio of iodoacetamide-alkyne labeling of the cysteine site, DMSO over compound (competition); higher = stronger covalent engagement of the cysteine by the compound, active = 1 or more; conditions: 500 µM; treatment time 1 h; system: HEK293T cell lysate
Outline: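 Electrophile (500 µM) or vehicle was added to HEK293T lysate (2 mg/mL) for 1 h at ambient temperature before iodoacetamide alkyne labelling (1 h) and click coupling to sCIP-TMT reagents. After pooling, overnight trypsin digestion at 37 °C, streptavidin enrichment and acid elution, peptides were measured by Orbitrap Eclipse LC-MS/MS with FAIMS and quantified in FragPipe. Each cysteine's log2 competition ratio compares mean control-channel with mean compound-channel reporter intensity, control over compound. Data came from duplicate channels across three replicates, excluding cysteines quantified in only one replicate.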

log2 ratio of iodoacetamide-alkyne labeling, inactive:
UniProt Q8WZA9_C373 0.706, UniProt Q69YQ0_C79 0.787, APIP C97 (UniProt Q96GX9) 0.129, UniProt Q92616_C36 0.339, UniProt Q96GD4_C234 0.62, DIS3L2 C312 (UniProt Q8IYB7) 0.226, TMCO6 C57 (UniProt Q96DC7) 0.394, GTF3C2 C608 (UniProt Q8WUA4) 0.147, FTSJ3 C197 (UniProt Q8IY81) 0.103, THOC6 C314 (UniProt Q86W42) 0.0566, DDX1 C110 (UniProt Q92499) 0.315, SECISBP2L C544 (UniProt Q93073) 0.341, HSDL2 C11 (UniProt Q6YN16) 0.0294, UniProt Q7LBC6_C1451 0.513, ZNF428 C93 (UniProt Q96B54) 0.191, CAND1 C413 (UniProt Q86VP6) 0.304, CWF19L1 C176 (UniProt Q69YN2) -0.136, ZFYVE16 C292 (UniProt Q7Z3T8) 0.185, CRBN C78 (UniProt Q96SW2) 0.133, STRBP C40 (UniProt Q96SI9) 0.168, UniProt Q7Z5K2_C94 0.262, DARS2 C371 (UniProt Q6PI48) 0.442, PDLIM5 C446 (UniProt Q96HC4) 0.0755, IRF2BP2 C40 (UniProt Q7Z5L9) 0.276, GBF1 C1766 (UniProt Q92538) 0.302, KHSRP C296 (UniProt Q92945) 0.00483, DDX54 C73 (UniProt Q8TDD1) 0.301, ATRIP C74 (UniProt Q8WXE1) 0.563, PIK3R4 C899 (UniProt Q99570) 0.087, EHMT2 C617 (UniProt Q96KQ7) 0.759, CCDC50 C85 (UniProt Q8IVM0) 0.455

log2 ratio of iodoacetamide-alkyne labeling, active:
UniProt Q5VSL9_C418 1.22, BEND3 C95 (UniProt Q5T5X7) 1.11, UniProt Q969V6_C326 1.42, ISCA2 C144 (UniProt Q86U28) 1.59
